Consider 44 compounds from PubChem BioAssay AID1259415 (National Center for Advancing Translational Sciences (NCATS), 2018).

The whole screen tested about 410,000 compounds, of which about 18,000 (4.4%) were called active. Not shown: some 7% with an inconclusive outcome. Cut-off read from the data, not from the text of the source: active = activity change below about -60%; inconclusive = no clear call, values can overlap the other calls; inactive = above about -39%. Only a selection was taken, and actives are over-represented in it overall.
% is set by controls: 0 for no effect and ±100 for the full control effect.

A short description of this assay: qHTS Assay for inhibitors of the human cytomegalovirus (HCMV). As to conditions: HFF cells, HCMV-luciferase reporter, 72 h; at 57.5 µM; hits give low values. The source says:
NCGC Assay Overview: Infection with human cytomegalovirus (HCMV) continues to pose significant threats for pregnant women and immunocompromised hosts. HCMV causes serious morbidity and mortality in transplant recipients, and congenital HCMV is the leading infectious cause of mental retardation and deafness in children. In the 1990s, the annual costs associated with the disease burden of congenital CMV were estimated at around $2 billion. A HCMV vaccine is not available yet and HCMV therapies result in intolerable side effects and emergence of drug resistant viruses. […] Towards this goal we have developed and characterized a luciferase HCMV reporter that was initially used in 96 well plates and then optimized to 1536-well plates for utilization in screening of the MLSMR collection, the NGCG diversity collection and the NCGC Pharmaceutical Collection of approved and investigational drugs.
NCGC Assay Protocol Summary:
This is a cell-based assay for HCMV inhibition in HFFs cells. The screening used 2 compound doses and the HCMV-luciferase at MOI of 1 PFU/cell. Cells were treated and infected with HCMV. At 72 h post infection cell lysates were collected and luciferase activity was determined using the Glomax-Multi + Detection System (Promega, Madison, WI). Data were normalized to the controls for basal activity (buffer only) and known HCMV inhibitors Salinmoycin.
1536-well assay protocol for the assay:
(1) Add 3 ul CMV/HFF cell culture. 1000 cells/well in DMEM nirmal media.
(2) Incubate 16 hr at 37C.
(3) Add 23 nl control compound, 10uM of Salinomycin.
(4) Add 23 nl compounds in DMSO solution.
(5) Add 3 ul CMV suspension. Final 1 puf/ul, Virus stock 2000pfu/ul
(6) Incubate 72 hrs at 37C.
(7) Add 4 ul OneGlo Luc Reagent.
(8) Incubate 5 min at room temperature.
`Cc1cccc(C)c1NC(=S)N1CCCCCC1`: the activity change, negative = inhibition is -64.3% (active).

As to `Cc1ccc(Cn2c(=O)n(-c3ccc(C)cc3)c(=O)c3c2c2cc(C)ccc2n3C)cc1`, the activity change, negative = inhibition was 5.49% (inactive).

In the case of `O=C(NCc1ccccc1)c1ccc(S(=O)(=O)Nc2cccc(C(F)(F)F)c2)cc1`, the activity change, negative = inhibition was -62% (active).

As for `COc1ccc(CNC(=O)c2cc3c(=O)[nH]c4ccccc4c3s2)cc1`, the activity change, negative = inhibition is -6.89% (inactive).

Take `CC(C)NS(=O)(=O)c1ccc(OCC(=O)NC2CCCCCC2)cc1`: the activity change, negative = inhibition was -39.9% (inactive).

Consider `COc1ccccc1C(=O)COC(=O)CNS(=O)(=O)c1ccc(NC(C)=O)cc1`, for which the activity change, negative = inhibition is 5.34% (inactive).

On to `CCn1c2ccccc2c2nnc(N3CCN(c4cc(C)ccc4C)CC3)nc21`, for which the activity change, negative = inhibition was -34% (inactive).

As to `O=C(CCc1cn(Cc2ccc(F)cc2)c2ccccc12)NC1CCCCC1`, the activity change, negative = inhibition is 4.53% (inactive).

On to `CC(NC(=O)CCc1cn(Cc2ccccc2Cl)c2ccccc12)c1ccccc1` (centres undefined), for which the activity change, negative = inhibition is -11.3% (inactive).

Consider `COc1ccc(CC(=O)N2CC(=O)Nc3ccc(Br)cc3C2c2ccc(F)cc2)cc1OC` (centres undefined), for which the activity change, negative = inhibition is -3.53% (inactive).

Turning to `CC1CCCN(S(=O)(=O)c2ccc3[nH]c(=O)cc(C(=O)NCCc4ccc(Cl)cc4)c3c2)C1` (centres undefined), the activity change, negative = inhibition was -16.9% (inactive).

Take `O=C(NCCc1ccc(F)cc1)c1ccc(S(=O)(=O)N2CCCCC2)cc1`: the activity change, negative = inhibition was -3.57% (inactive).

Turning to `CCOC(=O)C(C)Sc1nnc(CSc2nc3nc(C)cc(C)n3n2)o1` (centres undefined), the activity change, negative = inhibition was -27.1% (inactive).

As to `COc1ccccc1Cc1c(-c2ccc(Cl)cc2)nc2ccc(Cl)cn12`, the activity change, negative = inhibition is 13.1% (inactive).

`CCOC(=O)c1c(CC(C)C)csc1/N=C/C1=C(O)CCCC1=O`: the activity change, negative = inhibition was -98.2% (active).

As for `Cc1ccc(-n2c3nc(=O)[nH]c(=O)c-3cc3c(Cl)cccc32)cc1`, the activity change, negative = inhibition was -14.6% (inactive).

As for `COCCNC(=O)CSc1c(C)cnc2c1c(=O)n(C)c(=O)n2C`, the activity change, negative = inhibition is 8.83% (inactive).

As for `COc1ccc2cc(CNc3ccc(OC)c(OC)c3)c(=O)n(CC(=O)Nc3ccccc3F)c2c1`, the activity change, negative = inhibition is 9.9% (inactive).

As to `COc1ccc(CCNC(=O)C(=O)NCc2ccccc2C)cc1OC`, the activity change, negative = inhibition is -36% (inactive).

Turning to `COc1ccc(-c2csc(Nc3ccc(O)cc3)n2)cc1`, the activity change, negative = inhibition was -72.3% (active).

With `CCCOC(=O)c1c(NC(=O)c2cc3nc(-c4ccc(OC)cc4)cc(C(F)(F)F)n3n2)sc2c1CCCC2`, the activity change, negative = inhibition is -2.77% (inactive).

Regarding `Clc1ccccc1CSc1nncn2c1cc1occc12`, the activity change, negative = inhibition was -18.9% (inactive).

For `CCc1ccccc1N1CC(c2nc3ccccc3n2CCCCOc2ccccc2)CC1=O` (centres undefined), the activity change, negative = inhibition was -4.32% (inactive).

With `COc1cc(NC(=O)CSc2nc3nc(C)c(Cc4ccc(C)cc4)c(C)n3n2)cc(OC)c1OC`, the activity change, negative = inhibition is 0% (inactive).

Turning to `COc1ccc(-c2nnc(SCC(=O)Nc3ccc(C(C)C)cc3)nc2-c2ccc(OC)c(OC)c2)cc1OC`, the activity change, negative = inhibition is 2% (inactive).

Consider `Cc1cccc(N2CCN(C(=O)c3cnc(N4CCCC4)nc3C)CC2)c1C`, for which the activity change, negative = inhibition is -23.5% (inactive).

In the case of `CCCCc1nnc(NC(=O)CSc2nc(N)cc(=O)[nH]2)s1`, the activity change, negative = inhibition was -10.9% (inactive).

As for `Cc1cc2c(cc1C)N1C(=O)c3cc4ccccc4cc3NC(=O)C1C(=O)N2` (centres undefined), the activity change, negative = inhibition is -73.2% (active).

For `CCC(=O)Nc1ccccc1-c1nc2ccccc2n(CC(=O)Nc2ccc(C)c(C)c2)c1=O`, the activity change, negative = inhibition was 4.84% (inactive).

For `N#Cc1cc([N+](=O)[O-])ccc1NCC1CCCO1` (centres undefined), the activity change, negative = inhibition was 11.1% (inactive).

For the compound `Cc1ccc(OCC(O)CN2CCN(CC(O)COc3ccc(C)cc3Cl)CC2)c(Cl)c1` (centres undefined), the activity change, negative = inhibition was -4.14% (inactive).

For the compound `Cc1ccc(CCNC(=O)Cn2c(-c3cccs3)cc3cc(F)ccc32)cc1`, the activity change, negative = inhibition was -16.7% (inactive).

For the compound `COc1ccc(Cl)cc1N(C)C(=O)c1cc2c(=O)oc3ccc(C)cc3c2s1`, the activity change, negative = inhibition is -13.9% (inactive).

As for `CCOC(=O)[C@]12CCC=C1N(Cc1ccco1)C(=O)[C@H](CC(=O)N1CCSCC1)C2`, the activity change, negative = inhibition was -10.1% (inactive).

As for `O=C(Nc1ccc(Br)cc1)c1ccc(Br)c(S(=O)(=O)NCc2ccccc2)c1`, the activity change, negative = inhibition is -106% (active).

Regarding `CC(=O)N1CCCc2cc(S(=O)(=O)N3CCC(C(=O)NC4CCCCC4)CC3)ccc21`, the activity change, negative = inhibition is 6.82% (inactive).

Take `CCOc1ccc(NS(=O)(=O)c2ccc(N)cc2)nn1`: the activity change, negative = inhibition was -10.2% (inactive).

As for `O=C(CCc1nc(CN2CCN(S(=O)(=O)c3ccc(Br)cc3)CC2)no1)N1CCCCC1`, the activity change, negative = inhibition is 20.2% (inactive).

As for `COc1ccccc1OCc1ccc(C(=O)NC(C)c2ccccc2)o1` (centres undefined), the activity change, negative = inhibition is 26.2% (inactive).

For `CC(C)(C)CC(C)(C)NCC(O)COCCOc1ccc(Br)cc1` (centres undefined), the activity change, negative = inhibition is -100% (active).

Take `CSc1nsc(NC(=O)Nc2ccccc2)n1`: the activity change, negative = inhibition is -76.6% (active).

Take `Cn1c(Cc2csc(N)n2)nnc1SC/C=C/c1ccccc1`: the activity change, negative = inhibition is -18.7% (inactive).

`OC(c1ccccc1)c1nc(-c2cnc3ccccc3c2)cs1` (centres undefined): the activity change, negative = inhibition is 184% (inactive).

In the case of `O=C(Nc1ccccc1C(=O)N1CCOCC1)c1ccc(CSc2ccccc2)cc1`, the activity change, negative = inhibition is -24.2% (inactive).
